The list is not random: actives were taken first. Their share in the collection is about 1.7%.
RXFP1 agonist: agonists of human relaxin receptor RXFP1; Q9HBX9; Potency, µM (top dose mostly 57.5 µM), without a hit: at the top dose activation, most hits filed as activators; 0.3% of 370,000 active; HEK293T-RXFP1 cAMP TR-FRET, 30 min; response scale: percent of porcine relaxin response, buffer zero; AID 2676; active = well fitted activation curve with a large enough effect; inconclusive = small, poorly fitted or top-dose-only effect; note: potency is the fitted concentration of half-maximal effect; nearly all actives have a fitted effect of over 60% in size
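HEK293 cells stably expressing RXFP1, treated 30 min at 37C with compounds plus PDE4 inhibitor Ro 20174; cAMP measured by HTRF TR-FRET. Normalized to buffer and 29 nM porcine relaxin; EC50 by Hill fit.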
RXFP1 antagonist: antagonists of human relaxin receptor RXFP1 | Q9HBX9 | HEK293-RXFP1, relaxin-stimulated cAMP HTRF, 30 min; active compounds read low | activity change, negative = inhibition, % at 57.5 µM | 0.59% of 350,000 active;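 active = activity change of -60% or lower, but not beyond a set lower limit; inconclusive = change between -60% and -40%, or beyond the set limit; inactive = change above -40%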
KCNH2 3.1 block: KCNH2 3.1 (human) potassium channel inhibition | U2OS KCNH2 3.1, thallium flux FluxOr; active compounds read low | activity change, % (tested at about 1.8 µM) | 0.95% of 340,000 active;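 active = maximum activity change below -70%; inconclusive = maximum activity change from -70% to -50%; inactive = maximum activity change above -50%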;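 note: thallium influx rate constant from kinetic fluorescence after stimulation buffer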
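Kinetic fluorescence (2 min after stimulation buffer) measures Tl+ influx through KCNH2 3.1 expressed by viral transduction in U2OS cells; the rate constant is normalized against DMSO controls serving as positive and negative references.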
Akt phos inh: Akt phosphorylation inhibition; Neuro2A IGF-stimulated pAkt S473 HTRF, 20 min; active compounds read low; activity change, % for hits at 50 µM; 0.32% of 360,000 active; AID 651550; in the data active = activity change below about -80%; inconclusive = mostly about -51% to -80%
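Neuro2A cells in DMEM with 0.5% FBS, overnight at 37 deg C, given compound at single 50 µM final, then IGF (6 nM final) for 20 min at 37 deg C. Lysed; phospho-Akt Ser473 by HTRF after 24 h, 665/615 ratio.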
KCNH2 WT inh: inhibitors of human wildtype KCNH2 potassium channel. Q12809. U2OS, BacMam KCNH2, thallium flux FluxOr; active compounds read low. activity change, % at 1.84 µM. 0.37% of 340,000 active. AID 720551;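 active = maximum activity change below -70%; inconclusive = maximum activity change between -70% and -50%; inactive = maximum activity change above -50%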
Target sequence (Q12809 whole entry, looked up): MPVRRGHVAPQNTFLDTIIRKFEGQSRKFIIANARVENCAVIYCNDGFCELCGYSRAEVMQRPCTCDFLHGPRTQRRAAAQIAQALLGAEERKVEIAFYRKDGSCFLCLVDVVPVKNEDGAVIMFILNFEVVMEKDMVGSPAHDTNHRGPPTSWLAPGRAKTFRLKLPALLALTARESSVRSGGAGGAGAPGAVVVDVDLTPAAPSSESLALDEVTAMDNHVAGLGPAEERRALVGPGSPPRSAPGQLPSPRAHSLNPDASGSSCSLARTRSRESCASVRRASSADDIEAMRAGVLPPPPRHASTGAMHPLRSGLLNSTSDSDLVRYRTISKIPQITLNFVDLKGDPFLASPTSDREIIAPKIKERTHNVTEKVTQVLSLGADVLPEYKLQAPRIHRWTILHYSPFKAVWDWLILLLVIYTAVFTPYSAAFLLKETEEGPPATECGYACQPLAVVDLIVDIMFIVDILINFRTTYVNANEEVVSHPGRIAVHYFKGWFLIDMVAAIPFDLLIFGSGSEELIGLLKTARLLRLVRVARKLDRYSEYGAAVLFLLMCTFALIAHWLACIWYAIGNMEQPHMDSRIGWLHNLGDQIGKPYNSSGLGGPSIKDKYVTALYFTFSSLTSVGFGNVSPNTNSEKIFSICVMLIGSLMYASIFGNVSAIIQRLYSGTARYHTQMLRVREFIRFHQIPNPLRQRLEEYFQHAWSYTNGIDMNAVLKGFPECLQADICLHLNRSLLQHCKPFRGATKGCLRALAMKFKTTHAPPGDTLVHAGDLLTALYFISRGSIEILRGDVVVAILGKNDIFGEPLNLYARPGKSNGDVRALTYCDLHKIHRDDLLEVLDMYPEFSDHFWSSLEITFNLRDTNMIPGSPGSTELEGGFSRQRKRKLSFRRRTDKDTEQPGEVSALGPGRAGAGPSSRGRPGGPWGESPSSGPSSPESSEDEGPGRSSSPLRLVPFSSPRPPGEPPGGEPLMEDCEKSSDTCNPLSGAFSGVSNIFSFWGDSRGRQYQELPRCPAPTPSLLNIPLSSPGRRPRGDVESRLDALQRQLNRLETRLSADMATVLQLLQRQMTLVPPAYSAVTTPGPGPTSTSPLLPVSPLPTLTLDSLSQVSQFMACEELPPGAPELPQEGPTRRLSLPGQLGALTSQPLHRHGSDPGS
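U2OS cells transduced with wild-type KCNH2 virus are loaded with FluxOr dye for 45 min, and thallium flux is measured in kinetic reads before and after stimulation buffer. Rate constants are normalized to DMSO controls.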
* marks the source's active call; other numbers are inactive results. % is set by controls: 0 for no effect and ±100 for the full control effect.

Screening Cc1[nH]c(=S)c(C#N)c(C)c1Cc1ccc(Cl)cc1Cl returned RXFP1 agonist 10.3%, RXFP1 antagonist inconclusive, KCNH2 3.1 block -19.6, Akt phos inh inactive and KCNH2 WT inh 0.8.
Screening Oc1ccc(/C=N/NC(=S)Nc2cccnc2)c(O)c1 returned RXFP1 agonist -0.2%, RXFP1 antagonist -15.1, KCNH2 3.1 block -137.4*, Akt phos inh inactive and KCNH2 WT inh -175.9*.
Screening O=C(c1ccncc1)N1CCN(C2CCC(c3ccccc3)CC2)CC1 (stereo not drawn) returned RXFP1 agonist 0.0%, RXFP1 antagonist -63.8*, KCNH2 3.1 block -50.0, Akt phos inh inactive and KCNH2 WT inh 31.2.
C[C@H](NC(=O)C1CCN(S(=O)(=O)c2ccccc2)CC1)C(=O)NCc1cccc(C(F)(F)F)c1 was read as RXFP1 agonist 1.8%, RXFP1 antagonist -3.0, KCNH2 3.1 block -6.3, Akt phos inh inactive and KCNH2 WT inh 0.7.
Screening Cc1cc(-c2ccc([N+](=O)[O-])cc2)nc2ccccc12 returned RXFP1 agonist 4.7%, RXFP1 antagonist 6.4, KCNH2 3.1 block 3.0, Akt phos inh inactive and KCNH2 WT inh -20.2.
O=C1C(=O)c2c(C(=O)c3ccccc3)coc2-c2ccccc21 was read as RXFP1 agonist -1.1%, RXFP1 antagonist -78.2*, KCNH2 3.1 block -11.9, Akt phos inh inactive and KCNH2 WT inh -4.6.
Cc1ccc2cc(C(=O)O)c(C)nc2c1 was read as RXFP1 agonist -0.2%, RXFP1 antagonist 0.0, KCNH2 3.1 block -87.9*, Akt phos inh inactive and KCNH2 WT inh 4.7.
Screening CCOC(=O)CNC(=O)CSc1nc2c(C)cccc2cc1CC returned RXFP1 agonist 14.1µM*, RXFP1 antagonist 15.2, KCNH2 3.1 block -3.1, Akt phos inh inactive and KCNH2 WT inh -13.2.
CS(=O)(=O)c1ccc2nc(NC(=O)c3ccccc3)sc2c1 was read as RXFP1 agonist 20.6%, RXFP1 antagonist 2.0, KCNH2 3.1 block -4.3, Akt phos inh inactive and KCNH2 WT inh 2.3.
Screening Cc1ccc2cc(S(=O)(=O)NCCCC(=O)O)ccc2c1 returned RXFP1 agonist 3.0%, RXFP1 antagonist -6.7, KCNH2 3.1 block -1.1, Akt phos inh inactive and KCNH2 WT inh -0.2.
For O=C(NCc1ccccn1)C1CCCN(Cc2cnn(-c3ccccc3)c2-n2cccc2)C1 (stereo not drawn) the results were RXFP1 agonist -4.8%, RXFP1 antagonist -1.4, KCNH2 3.1 block 5.3, Akt phos inh -98.1%* and KCNH2 WT inh -5.6.
CCOC(=O)Cc1c(C)c2c(C)[nH]nc2oc1=O was read as RXFP1 agonist 1.3%, RXFP1 antagonist -3.0, KCNH2 3.1 block -1.5, Akt phos inh inactive and KCNH2 WT inh 1.1.
`Cc1ccc(Cl)cc1-n1ncc2c(NCc3ccc(F)cc3)ncnc21` gave RXFP1 agonist -2.6% and RXFP1 antagonist -65.3*.
For CCOC(=O)C1=C(C)NC(=O)NC1C1CC=CCC1 (stereo not drawn) the results were RXFP1 agonist 0.7%, RXFP1 antagonist -9.0, KCNH2 3.1 block -0.7, Akt phos inh inactive and KCNH2 WT inh -3.7.
For CNCC[C@@H](Oc1ccc(C(F)(F)F)cc1)c1ccccc1 the results were RXFP1 agonist 1.2%, KCNH2 3.1 block -91.5* and Akt phos inh inactive.
COc1cccc(NC(c2nnc(-c3ccccc3)o2)c2ccc(F)cc2Cl)c1 (stereo not drawn) was read as RXFP1 agonist 0.1% and RXFP1 antagonist -18.4.
`C=C(C)C1CC=C(CN2CCC(O)CC2)CC1` (stereo not drawn) gave RXFP1 agonist 0.3%, RXFP1 antagonist 33.0, KCNH2 3.1 block 20.7, Akt phos inh inactive and KCNH2 WT inh -21.2.
Screening O=C(NCc1ccccc1)c1cccc(COc2ccc3c(c2)CCC3)c1 returned RXFP1 agonist 1.1%, RXFP1 antagonist -0.8, KCNH2 3.1 block -16.5, Akt phos inh inactive and KCNH2 WT inh -1.3.
Screening COc1cc(OC)c(OC)cc1CN1CCC(O)CC1 returned RXFP1 agonist 2.0%, RXFP1 antagonist -0.6, KCNH2 3.1 block -89.9*, Akt phos inh inactive and KCNH2 WT inh 3.3.
O=C(CN1CCN(c2ccccn2)CC1)Nc1cccc(Cl)c1Cl was read as RXFP1 agonist -1.2%, RXFP1 antagonist inconclusive, KCNH2 3.1 block -4.9, Akt phos inh inactive and KCNH2 WT inh -2.7.
O=c1c2ccccc2[nH]c(=S)n1CCN1CCc2ccccc2C1 was read as RXFP1 agonist 0.3%, RXFP1 antagonist -75.3*, KCNH2 3.1 block 1.3, Akt phos inh inactive and KCNH2 WT inh -5.8.
`Cc1ccc(-c2nc(CS(=O)CC(=O)NC3CC3)c(C)o2)cc1` (stereo not drawn) gave RXFP1 agonist 0.7%, RXFP1 antagonist -0.4, KCNH2 3.1 block 13.3 and KCNH2 WT inh -5.4.
`CC(=O)Nc1ccc(OCC(O)Cn2cccn2)cc1` (stereo not drawn) gave RXFP1 agonist -0.7%, RXFP1 antagonist 3.3, KCNH2 3.1 block -200.9*, Akt phos inh inactive and KCNH2 WT inh -1.1.
`Cc1cc(C(=O)CSc2nn3c(=O)c(C(C)(C)C)nnc3s2)c(C)n1-c1ccc(F)cc1` gave RXFP1 agonist 22.2%, RXFP1 antagonist -3.6, KCNH2 3.1 block 6.0 and KCNH2 WT inh -4.4.
For CCOC(=O)c1ccc(C(=O)OCC)nc1 the results were RXFP1 agonist -0.4%, RXFP1 antagonist 19.5, KCNH2 3.1 block 12.3, Akt phos inh -106.4%* and KCNH2 WT inh 2.3.
For CCOC(=O)c1c(C)[nH]c(C(=O)OCC(=O)N2CC(C)OC(C)C2)c1C (stereo not drawn) the results were RXFP1 agonist -0.1%, RXFP1 antagonist 5.3, KCNH2 3.1 block 5.9, Akt phos inh -130.2%* and KCNH2 WT inh 4.7.
Screening COc1cc2c(cc1OC)C(COc1ccc3c(C)cc(=O)oc3c1)N(C(=O)Cc1ccccc1)CC2 (stereo not drawn) returned RXFP1 agonist 35.5µM* and RXFP1 antagonist -5.9.
`CCCC(=O)N1CC(=O)Nc2ccc(F)cc2C1c1ccccc1` (stereo not drawn) gave RXFP1 agonist 0.5%, KCNH2 3.1 block -86.6*, Akt phos inh inactive and KCNH2 WT inh 1.0.
For COc1ccc(CN2CCC(CO)(CCOc3ccccc3)CC2)cc1C the results were RXFP1 agonist 3.1%, RXFP1 antagonist -26.0, KCNH2 3.1 block -124.8*, Akt phos inh inactive and KCNH2 WT inh -13.4.
For CCN(C(=S)Nc1ccc(OC(F)F)cc1)C1CCCCC1 the results were RXFP1 agonist 1.5%, RXFP1 antagonist -8.2, KCNH2 3.1 block -15.9, Akt phos inh inactive and KCNH2 WT inh 0.8.

Source: PubChem BioAssay (National Center for Advancing Translational Sciences (NCATS))
